This is an account of results in PubChem BioAssay (EPA / NIEHS).

Common to all, as to conditions: mRNA level, 48 h; actives raise or lower the signal
Read-out in assay [1]: Insulin Like Growth Factor 1 (IGF1), IGF1 (gene 3479)
Put plainly: LTEA_HepaRG_IGF1: Life Technologies and Expression Analysis (LTEA) Assay for Insulin Like Growth Factor 1 (IGF1) using HepaRG (AID 2283506). A digest of the protocol:
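Differentiated HepaRG cells in serum-free induction medium, exposed 48 h in duplicate to 8 half-log concentrations up to 100 uM in 0.5% DMSO. IGF1 mRNA by Fluidigm qRT-PCR, normalised to ACTB, GAPDH and POLR2A.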

Read-out in assay [2]: Intercellular Adhesion Molecule 1 (ICAM1), ICAM1 (gene 3383)
Briefly: LTEA_HepaRG_ICAM1: Life Technologies and Expression Analysis (LTEA) Assay for Intercellular Adhesion Molecule 1 (ICAM1) using HepaRG (AID 2283507). A digest of the protocol:
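Differentiated human HepaRG cells in serum-free induction medium exposed 48 h in duplicate to 8 half-log concentrations (top 100 uM, 0.5% DMSO). ICAM1 mRNA quantified by TaqMan qRT-PCR, normalized to ACTB, GAPDH and POLR2A; bidirectional fitting versus DMSO.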

Read-out in assay [3]: Insulin-like growth factor-binding protein 1 (IGFBP1), IGFBP1 (gene 3484)
Put plainly: LTEA_HepaRG_IGFBP1: Life Technologies and Expression Analysis (LTEA) Assay for Insulin-like growth factor-binding protein 1 (IGFBP1) using HepaRG (AID 2283508). The essentials: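 HepaRG cells, plated 48 h then switched to serum-free induction medium, exposed in duplicate for 48 h to 8-point half-log series from 100 uM in 0.5% DMSO. mRNA measured by qRT-PCR, normalized to ACTB/GAPDH/POLR2A; bidirectional fit versus DMSO.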

Read-out in assay [4]: Interleukin 6 (IL6), IL6 (gene 3569)
Briefly: LTEA_HepaRG_IL6: Life Technologies and Expression Analysis (LTEA) Assay for Interleukin 6 (IL6) using HepaRG (AID 2283509). The essentials: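 HepaRG cells exposed in duplicate for 48 h to eight half-log concentrations, top 100 uM, in 0.5% DMSO serum-free induction medium. mRNA measured by qRT-PCR, normalized to ACTB, GAPDH and POLR2A. Bidirectional fit versus DMSO.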

Read-out in assay [5]: Interleukin 6 Receptor (IL6R), IL6R (gene 3570)
Put plainly: LTEA_HepaRG_IL6R: Life Technologies and Expression Analysis (LTEA) Assay for Interleukin 6 Receptor (IL6R) using HepaRG (AID 2283510).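 As to AC50: TaqMan qRT-PCR signal normalized to ACTB GAPDH and POLR2A housekeeping genes.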 A digest of the protocol:
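Differentiated HepaRG cells, plated 48 h, then exposed in duplicate for 48 h in serum-free induction medium to 8 half-log concentrations (top 100 uM, 0.5% DMSO). IL6R mRNA measured by TaqMan qRT-PCR, normalized to ACTB/GAPDH/POLR2A; bidirectional fit vs DMSO.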

Read-out in assay [6]: Potassium channel subfamily K member 1 (KCNK1), KCNK1 (gene 3775)
Put plainly: LTEA_HepaRG_KCNK1: Life Technologies and Expression Analysis (LTEA) Assay for Potassium channel subfamily K member 1 (KCNK1) using HepaRG (AID 2283511). The essentials: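 Differentiated HepaRG cells, 48 h exposure in serum-free induction medium with 0.5% DMSO; 8 concentrations, half-log from 100 uM, duplicate. KCNK1 mRNA by qRT-PCR, normalized to ACTB, GAPDH, POLR2A; bidirectional fit vs DMSO.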

Read-out in assay [7]: JUN Transcription Factor, JUN (gene 3725)
Briefly: LTEA_HepaRG_JUN: Life Technologies and Expression Analysis (LTEA) Assay for JUN Transcription Factor using HepaRG (AID 2283513). A digest of the protocol: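 HepaRG cells, 48 h post-plating, exposed 48 h in serum-free induction medium to 8-point half-log series (top 100 uM, 0.5% DMSO), duplicate; mRNA by qRT-PCR (TaqMan, Fluidigm), normalized to ACTB/GAPDH/POLR2A; bidirectional fit vs DMSO.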

Read-out in assay [8]: Lipase C (LIPC), LIPC (gene 3990)
Put plainly: LTEA_HepaRG_LIPC: Life Technologies and Expression Analysis (LTEA) Assay for Lipase C (LIPC) using HepaRG (AID 2283514). A digest of the protocol: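 HepaRG cells, 48 h after plating, treated in duplicate for 48 h in serum-free induction medium over 8 half-log concentrations from 100 uM, 0.5% DMSO. LIPC mRNA by TaqMan qRT-PCR normalized to ACTB/GAPDH/POLR2A; bidirectional fit versus DMSO.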

Read-out in assay [9]: Lipoprotein lipase (LPL), LPL (gene 4023)
Briefly: LTEA_HepaRG_LPL: Life Technologies and Expression Analysis (LTEA) Assay for Lipoprotein lipase (LPL) using HepaRG (AID 2283515). A digest of the protocol:
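Differentiated HepaRG cells, plated 48 h, then exposed 48 h in serum-free induction medium to 8 concentrations (top 100 uM, half-log steps) in 0.5% DMSO, duplicate. LPL mRNA measured by qRT-PCR, normalized to ACTB, GAPDH and POLR2A.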

Read-out in assay [10]: MicroRNA 122 (MIR122), gene 406906
Briefly: LTEA_HepaRG_MIR122: Life Technologies and Expression Analysis (LTEA) Assay for MicroRNA 122 (MIR122) using HepaRG (AID 2283516). Also: the transcript read is the microRNA miR-122. A digest of the protocol:
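Differentiated human HepaRG cells in serum-free induction medium exposed 48 h to 8 half-log concentrations from 100 uM in 0.5% DMSO, duplicate. MIR122 quantified by Fluidigm TaqMan qRT-PCR, normalised to ACTB, GAPDH, POLR2A; fold change fitted bidirectionally versus DMSO.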

Read-out in assay [11]: matrix metalloproteinase-10 (MMP10), MMP10 (gene 4319)
Briefly: LTEA_HepaRG_MMP10: Life Technologies and Expression Analysis (LTEA) Assay for matrix metalloproteinase-10 (MMP10) using HepaRG (AID 2283517). The essentials:
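Differentiated HepaRG cells in serum-free induction medium exposed 48 h in duplicate to 8-point half-log series up to 100 uM in 0.5% DMSO. mRNA quantified by qRT-PCR, normalised to ACTB, GAPDH, POLR2A; bidirectional fit versus DMSO.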

Read-out in another assay: MYC, MYC (gene 4609)
Briefly: LTEA_HepaRG_MYC: Life Technologies and Expression Analysis (LTEA) Assay for MYC using HepaRG (AID 2283518). A digest of the protocol:
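Differentiated HepaRG cells exposed 48 h in serum-free induction medium to 8 concentrations (top 100 uM, half-log steps; 0.5% DMSO), duplicate. MYC mRNA measured by Fluidigm qRT-PCR, normalized to ACTB, GAPDH, POLR2A; bidirectional fit versus DMSO.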

Read-out in assay [12]: Paternally Expressed 10 (PEG10), PEG10 (gene 23089)
Put plainly: LTEA_HepaRG_PEG10: Life Technologies and Expression Analysis (LTEA) Assay for Paternally Expressed 10 (PEG10) using HepaRG (AID 2283520). A digest of the protocol:
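Differentiated HepaRG cells exposed 48 h in serum-free induction medium to eight half-log concentrations topping at 100 uM, 0.5% DMSO, in duplicate. PEG10 mRNA quantified by TaqMan qRT-PCR, normalized to ACTB, GAPDH and POLR2A; bidirectional fit versus DMSO.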

Read-out in assay [13]: Nuclear factor NF-kappa-B p105 subunit (Homo sapiens) (UniProt P19838)
Briefly: LTEA_HepaRG_NFKB1: Life Technologies and Expression Analysis (LTEA) Assay for Nuclear Factor Kappa B Subunit 1 (NFKB1) using HepaRG (AID 2283521).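 Also: TaqMan qRT-PCR transcript normalised to ACTB GAPDH and POLR2A housekeeping genes.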 A digest of the protocol: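 NFKB1 transcript was measured by TaqMan qRT-PCR on Fluidigm arrays, normalised to three housekeeping genes and fitted in both directions against 0.5% DMSO. HepaRG cells were dosed in duplicate for 48 h in serum-free induction medium, eight half-log steps from 100 uM.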

Read-out in assay [14]: Protein phosphatase 2A (PPP2R4), PTPA (gene 5524)
Put plainly: LTEA_HepaRG_PPP2R4: Life Technologies and Expression Analysis (LTEA) Assay for Protein phosphatase 2A (PPP2R4) using HepaRG (AID 2283522). A digest of the protocol:
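Differentiated human HepaRG cells in serum-free induction medium were exposed 48 h to 8 concentrations (top 100 µM, half-log steps, duplicate) in 0.5% DMSO. PPP2R4 mRNA was measured by TaqMan qRT-PCR, normalised to ACTB, GAPDH and POLR2A, and fitted bidirectionally versus DMSO.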

Read-out in assay [15]: Phosphatase and tensin (PTEN), PTEN (gene 5728)
Put plainly: LTEA_HepaRG_PTEN: Life Technologies and Expression Analysis (LTEA) Assay for Phosphatase and tensin (PTEN) using HepaRG (AID 2283523). The essentials: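 HepaRG cells, 48 h after plating, exposed in duplicate for 48 h in serum-free induction medium to 8 half-log concentrations up to 100 uM (0.5% DMSO). PTEN mRNA by qRT-PCR, normalized to ACTB, GAPDH, POLR2A; bidirectional fit versus DMSO.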

Read-out in assay [16]: solute carrier (SLC22A1), SLC22A1 (gene 6580)
Put plainly: LTEA_HepaRG_SLC22A1: Life Technologies and Expression Analysis (LTEA) Assay for solute carrier (SLC22A1) using HepaRG (AID 2283524). A digest of the protocol: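 Differentiated human HepaRG cells in serum-free induction medium, exposed 48 h in duplicate to 8-point half-log series from 100 µM top in 0.5% DMSO. SLC22A1 mRNA by TaqMan qRT-PCR normalized to ACTB, GAPDH, POLR2A; bidirectional fit versus DMSO.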

Read-out in assay [17]: Pyruvate Dehydrogenase Kinase 4 (PDK4), PDK4 (gene 5166)
Briefly: LTEA_HepaRG_PDK4: Life Technologies and Expression Analysis (LTEA) Assay for Pyruvate Dehydrogenase Kinase 4 (PDK4) using HepaRG (AID 2283525). The essentials:
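HepaRG cells plated 48 h, then switched to serum-free induction medium and exposed in duplicate for 48 h to 8 half-log concentrations from 100 uM in 0.5% DMSO. PDK4 mRNA measured by qRT-PCR, normalized to ACTB, GAPDH and POLR2A; bidirectional fit versus DMSO.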

Read-out in assay [18]: Keratin 19 (KRT19), KRT19 (gene 3880)
Briefly: LTEA_HepaRG_KRT19: Life Technologies and Expression Analysis (LTEA) Assay for Keratin 19 (KRT19) using HepaRG (AID 2283512). The essentials:
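Differentiated HepaRG cells in serum-free induction medium, exposed 48 h in duplicate to 8 half-log concentrations up to 100 uM in 0.5% DMSO. KRT19 mRNA by qRT-PCR, normalized to ACTB, GAPDH, POLR2A; bidirectional fit vs DMSO.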

Read-out in assay [19]: matrix metalloproteinase-3 (MMP3), MMP3 (gene 4314)
Briefly: LTEA_HepaRG_MMP3: Life Technologies and Expression Analysis (LTEA) Assay for matrix metalloproteinase-3 (MMP3) using HepaRG (AID 2283519). The essentials:
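HepaRG cells (~100,000/well) in serum-free induction medium were dosed in duplicate for 48 h with an 8-point half-log series from 100 uM, 0.5% DMSO. MMP3 mRNA was quantified by Fluidigm TaqMan qRT-PCR, normalized to three housekeeping genes.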

Structures are written as SMILES. The source made the active and inactive calls. The calls were made as follows: active = hit-call score of the fitted dose curve at least 0.9, where 1 is the maximum; inactive = score below 0.9.

Nuclear factor NF-kappa-B p105 subunit (Homo sapiens), sequence (P19838 whole entry, looked up): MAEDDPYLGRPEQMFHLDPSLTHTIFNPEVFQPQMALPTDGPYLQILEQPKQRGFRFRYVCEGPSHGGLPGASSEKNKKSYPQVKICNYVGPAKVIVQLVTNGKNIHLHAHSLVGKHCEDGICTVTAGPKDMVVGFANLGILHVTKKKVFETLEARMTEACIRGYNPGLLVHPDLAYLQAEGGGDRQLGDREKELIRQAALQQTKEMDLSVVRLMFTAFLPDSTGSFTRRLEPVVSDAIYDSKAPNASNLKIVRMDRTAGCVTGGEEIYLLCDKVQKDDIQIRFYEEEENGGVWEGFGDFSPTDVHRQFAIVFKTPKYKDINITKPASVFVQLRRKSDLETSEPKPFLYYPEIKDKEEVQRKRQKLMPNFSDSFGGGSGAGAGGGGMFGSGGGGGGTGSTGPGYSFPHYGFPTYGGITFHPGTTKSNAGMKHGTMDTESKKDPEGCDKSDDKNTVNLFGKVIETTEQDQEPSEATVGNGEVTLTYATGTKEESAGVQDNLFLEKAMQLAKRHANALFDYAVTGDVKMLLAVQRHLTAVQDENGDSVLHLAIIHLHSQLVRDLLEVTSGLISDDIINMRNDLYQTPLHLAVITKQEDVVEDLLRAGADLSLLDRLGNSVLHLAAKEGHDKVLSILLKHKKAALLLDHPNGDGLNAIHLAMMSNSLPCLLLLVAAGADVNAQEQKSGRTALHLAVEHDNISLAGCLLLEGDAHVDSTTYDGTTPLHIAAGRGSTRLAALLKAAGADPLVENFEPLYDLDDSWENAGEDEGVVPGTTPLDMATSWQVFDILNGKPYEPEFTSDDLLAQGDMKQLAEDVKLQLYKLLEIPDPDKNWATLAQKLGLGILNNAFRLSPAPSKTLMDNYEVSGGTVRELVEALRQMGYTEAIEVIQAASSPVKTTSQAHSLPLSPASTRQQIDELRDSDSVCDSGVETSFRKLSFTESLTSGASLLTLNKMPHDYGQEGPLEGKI

As to `COCC(C)OCC(C)OCC(C)O` (stereo unspecified), the call in [1], in [2], in [3], in assay [4], in assay [5] and in assay [6] was inactive. In addition, the outcome in assay [7] was “inactive”; in assay [8], “inactive”; in assay [9], “inactive”; in assay [10] it was “inactive”; in [11], “inactive”; with MYC, MYC (gene 4609) it was “inactive”. Also, the compound was called inactive in assay [12], in assay [13], in assay [14], in [15], in [16] and in [17].
Consider `CC(C)(O)c1ccc(CNC(=O)c2cccnc2Oc2ccc3nonc3c2)cc1`, for which, in assay [1], the AC50 is 22.7 µM (active). Also, the compound was classed as inactive in [2], in assay [3], in assay [4], in assay [5], in assay [6] and in assay [18]. In addition, the compound was called inactive in assay [7], in assay [8], in assay [9], in assay [11], in assay [19] and in [12]. The outcome in assay [13], in assay [14], in assay [15], in assay [16] and in assay [17] was inactive.
With `c1ccc(C[n+]2cccc3ccccc32)cc1`, the AC50 in [1] is 20.7 µM (active); in assay [2] it was 70.8 µM (active); in assay [3], 34.6 µM (active); in assay [5], 50 µM (active); in assay [8], 32 µM (active); in assay [9] it was 32.8 µM (active). The values for the AC50 in assay [16] and in assay [17] were 25 µM (active) and 31 µM (active), respectively. For the same compound, the compound was called inactive in [6], in assay [7], in [11], in [12], in [13] and in assay [14]. In addition, the compound was classed as inactive in assay [15].

By AC50 is commonly meant the concentration giving half of the maximal activity seen.
